Measured values published in PubChem BioAssay AID1159580 (chemical genetic matrix, 2015).
Screen size: about 5,500 compounds; about 2,000 (36%) were called active. Another 18% or so got no clear call; they are omitted. No stated cut-off is given here; in the data, active means normalized growth mostly below about 0.91 (no sharp cut-off); inconclusive means no clear call, values can overlap the other calls; inactive means mostly above about 0.92. The list shows a part of the results.

Experiment: chemical genetic growth profiling, strain panel (AID 1159580);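 further: tested at 20 µM; growth read once vehicle control cultures reached saturation at 30 °C; 1 = growth at the plate median or of vehicle wells; lower values mean less growth of the strain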
Settings: S. cerevisiae deletion strains, growth OD

Measured: normalized growth

O=C(NCCSCc1cccc(C(F)(F)F)c1)Nc1cccc(C(F)(F)F)c1
inactive: locus YAR019C, strain CDC15, active compounds read low 0.999 | locus YBL105C, strain PKC1, active compounds read low 1 | locus YBR135W, strain CKS1, active compounds read low 0.994 | locus YBR136W, strain MEC1, active compounds read low 0.998 | locus YBR160W, strain CDC28, active compounds read low 0.997 | locus YDL017W, strain CDC7, active compounds read low 1 | locus YDL028C, strain MPS1, active compounds read low 0.996 | locus YDL101C, strain DUN1, active compounds read low 1.01 | locus YDL108W, strain KIN28, active compounds read low 0.999 | locus YDL132W, strain cdc53, active compounds read low 0.99 | locus YDL214C, strain PRR2, active compounds read low 1.01 | locus YDR052C, strain DBF4, active compounds read low 1.01 | locus YDR054C, strain cdc34, active compounds read low 0.995 | locus YDR226W, strain ADK1, active compounds read low 1 | locus YDR477W, strain SNF1, active compounds read low 1.01 | locus YER123W, strain YCK3, active compounds read low 1.02 | locus YER133W, strain GLC7, active compounds read low 1.02 | locus YFL009W, strain cdc4, active compounds read low 0.992 | locus YFL029C, strain CAK1, active compounds read low 0.991 | locus YFR003C, strain YPI1, active compounds read low 1 | locus YFR019W, strain FAB1, active compounds read low 1 | locus YFR028C, strain CDC14, active compounds read low 0.997 | locus YGR040W, strain KSS1, active compounds read low 1 | locus YGR052W, strain FMP48, active compounds read low 1.18 | locus YGR092W, strain DBF2, active compounds read low 1 | locus YHR030C, strain SLT2, active compounds read low 1.15 | locus YHR079C, strain IRE1, active compounds read low 1.11 | locus YHR082C, strain KSP1, active compounds read low 1.18 | locus YHR205W, strain SCH9, active compounds read low 0.989 | locus YIL147C, strain SLN1, active compounds read low 1 | locus YJL095W, strain BCK1, active compounds read low 1.17 | locus YJL128C, strain PBS2, active compounds read low 0.954 | locus YJL157C, strain FAR1, active compounds read low 1.01 | locus YJR016C, strain ILV3, active compounds read low 1.01 | locus YJR066W, strain TOR1 (second series), active compounds read low 0.993 | locus YJR066W, strain TOR1, active compounds read low 1.21 | locus YKL048C, strain ELM1, active compounds read low 0.983 | locus YKL067W, strain YNK1, active compounds read low 1.01 | locus YKL101W, strain HSL1, active compounds read low 0.997 | locus YKL193C, strain SDS22, active compounds read low 1 | locus YKL203C, strain TOR2, active compounds read low 1.09 | locus YLR113W, strain HOG1, active compounds read low 1.07 | locus YLR133W, strain CKI1, active compounds read low 0.997 | locus YLR403W, strain SFP1, active compounds read low 0.999 | locus YML070W, strain DAK1, active compounds read low 1.01 | locus YMR001C, strain CDC5, active compounds read low 0.996 | locus YMR205C, strain PFK2 (second series), active compounds read low 1.01 | locus YMR277W, strain FCP1, active compounds read low 0.999 | locus YNL006W, strain LST8, active compounds read low 1 | locus YNL020C, strain ARK1, active compounds read low 0.988 | locus YNL161W, strain CBK1, active compounds read low 1 | locus YNL183C, strain NPR1, active compounds read low 1.15 | locus YNL207W, strain RIO2, active compounds read low 1.01 | locus YNL222W, strain SSU72, active compounds read low 0.998 | locus YNL307C, strain MCK1 (second series), active compounds read low 0.997 | locus YOL078W, strain AVO1, active compounds read low 0.995 | locus YOL136C, strain PFK27, active compounds read low 0.992 | locus YOR061W, strain CKA2, active compounds read low 0.986 | locus YOR119C, strain RIO1, active compounds read low 1.04 | locus YOR231W, strain MKK1, active compounds read low 1.1 | locus YOR329C, strain SCD5, active compounds read low 1 | locus YPL031C, strain PHO85, active compounds read low 1.01 | locus YPL153C, strain RAD53, active compounds read low 1.02 | locus YPL204W, strain HRR25, active compounds read low 1.01 | locus YPL209C, strain IPL1, active compounds read low 0.997 | locus YPL256C, strain CLN2, active compounds read low 1.11 | locus YPR025C, strain CCL1, active compounds read low 0.999 | locus YPR106W, strain ISR1, active compounds read low 0.992 | locus YPR111W, strain DBF20, active compounds read low 0.986 | strain NNK1, active compounds read low 0.994 | strain TSCII, active compounds read low 0.995
